Activity calls are given as the source filed them.
Columns and labels:
[1] = optical density shifts of acrAB sulA E. coli – strain DRC41, OD650, 48 h, E. coli filamentation inducer project, primary screen (AID 1152); settings: higher = more signal, called active from +8 up or from −8 down;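 further: E. coli MC1000 strain DRC41 lacking acrAB efflux pump and sulA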
[2] = probe aLefty1 binding on compound microarray – biochemical, small-molecule microarray, 635/667 nm fluorescence, primary screen (AID 1153); settings: higher = more signal;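 further: score merges spot fluorescence with signal-to-noise ratio from the scanned slide images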
[3] = plasmodial surface anion channel blockers, osmotic lysis – cell-based, P. falciparum Indochina, OD700, 1 h, primary screen (AID 1154); settings: P. falciparum Indochina infected RBC osmotic lysis, higher = more signal, called active from +8 up or from −8 down
[4] = plasmodial surface anion channel blockers, osmotic lysis – cell-based, P. falciparum Indochina, OD700, 2 h, primary screen (AID 1155);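 further: lysis reports solute entry through the parasite surface anion channel PSAC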; settings: P. falciparum Indochina infected erythrocytes, higher = more signal, called active from +8 up or from −8 down
[5] = changes in parasitized red cell lysis, either direction – P. falciparum Indochina, OD700, 3 h, PSAC antagonist project, primary screen (AID 1156); settings: P. falciparum-infected erythrocytes, osmotic lysis, higher = more signal, called active from +8 up or from −8 down
[6] = plasmodial surface anion channel blockers, osmotic lysis – cell-based, P. falciparum Indochina, OD700, 18 h, primary screen (AID 1157); settings: P. falciparum Indochina infected erythrocytes, osmotic lysis OD700, 18 h; higher = more signal, called active from +8 up or from −8 down
[7] = S6 kinase pathway phospho-S6 level changes – cell-based, A549, cytoblot, luminescence, serum-stimulated, primary screen (AID 1158); settings: 5 h, higher = more signal;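 further: serum-stimulated A549 lung adenocarcinoma cells; signal is phosphorylated S6 detected by cytoblot immunostaining with HRP secondary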
[8] = molecular target: NADPH oxidase 2 (Homo sapiens) (UniProt P04839); experiment: compounds shifting NOX2 Amplex Red fluorescence – cell-based, HEK293-NOX2, PMA-stimulated, NOX inhibitor project, primary screen (AID 1159); settings: 45 min, higher = more signal, called active from +8 up or from −8 down; further: test concentration not given here
[9] = molecular target: NADPH oxidase 4 (Homo sapiens) (UniProt Q9NPH5); experiment: compounds shifting NOX4 Amplex Red fluorescence – cell-based, HEK293-NOX4, tetracycline-induced, NOX inhibitor project, primary screen (AID 1160); settings: HEK293-NOX4, Amplex Red H2O2 fluorescence, 45 min; higher = more signal, called active from +8 up or from −8 down
[10] = molecular target: NADPH oxidase 5 (Homo sapiens) (UniProt Q96PH1); experiment: compounds shifting NOX5 Amplex Red fluorescence – cell-based, HEK293-NOX5, NOX inhibitor project, primary screen (AID 1161); settings: HEK293-NOX5, ionomycin, 45 min, higher = more signal
NADPH oxidase 5 (Homo sapiens), sequence (Q96PH1 whole entry, looked up): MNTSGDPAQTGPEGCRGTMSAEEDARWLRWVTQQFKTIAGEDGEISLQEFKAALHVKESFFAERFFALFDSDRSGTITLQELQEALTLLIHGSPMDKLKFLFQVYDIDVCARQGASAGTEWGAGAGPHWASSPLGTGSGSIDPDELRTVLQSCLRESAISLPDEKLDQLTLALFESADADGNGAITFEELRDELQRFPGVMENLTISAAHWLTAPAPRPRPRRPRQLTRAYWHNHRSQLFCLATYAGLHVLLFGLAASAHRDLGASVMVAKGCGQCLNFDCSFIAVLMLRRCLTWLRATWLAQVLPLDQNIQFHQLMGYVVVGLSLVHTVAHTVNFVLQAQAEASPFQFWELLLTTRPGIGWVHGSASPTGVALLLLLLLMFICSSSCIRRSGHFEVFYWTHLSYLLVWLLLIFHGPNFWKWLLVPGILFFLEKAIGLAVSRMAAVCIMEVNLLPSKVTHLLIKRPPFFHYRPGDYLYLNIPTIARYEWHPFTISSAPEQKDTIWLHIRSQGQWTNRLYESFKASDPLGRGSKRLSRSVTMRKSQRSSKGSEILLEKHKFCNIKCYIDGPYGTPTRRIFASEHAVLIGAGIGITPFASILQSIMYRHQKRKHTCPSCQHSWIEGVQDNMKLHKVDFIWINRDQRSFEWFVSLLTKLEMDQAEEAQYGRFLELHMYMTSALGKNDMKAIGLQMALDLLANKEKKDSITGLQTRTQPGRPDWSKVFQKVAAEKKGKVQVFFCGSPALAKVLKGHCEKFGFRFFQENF

NADPH oxidase 4 (Homo sapiens), sequence (Q9NPH5 whole entry, looked up): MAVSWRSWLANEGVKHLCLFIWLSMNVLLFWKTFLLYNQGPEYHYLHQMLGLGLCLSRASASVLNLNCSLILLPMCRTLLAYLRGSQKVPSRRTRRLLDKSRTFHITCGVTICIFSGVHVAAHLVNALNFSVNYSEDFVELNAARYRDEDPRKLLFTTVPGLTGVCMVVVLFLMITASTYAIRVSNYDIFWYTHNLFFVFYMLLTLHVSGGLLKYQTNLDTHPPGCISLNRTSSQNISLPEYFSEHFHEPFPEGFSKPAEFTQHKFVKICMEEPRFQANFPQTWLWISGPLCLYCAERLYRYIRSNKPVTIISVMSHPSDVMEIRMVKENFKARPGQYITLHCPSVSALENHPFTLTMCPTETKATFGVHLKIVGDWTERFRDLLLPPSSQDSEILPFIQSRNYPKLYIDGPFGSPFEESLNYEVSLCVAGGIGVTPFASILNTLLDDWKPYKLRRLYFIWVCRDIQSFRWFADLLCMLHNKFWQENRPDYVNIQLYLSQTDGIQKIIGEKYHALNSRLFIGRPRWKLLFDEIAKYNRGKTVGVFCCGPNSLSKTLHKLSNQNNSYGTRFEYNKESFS
NADPH oxidase 2 (Homo sapiens), sequence (P04839 whole entry, looked up): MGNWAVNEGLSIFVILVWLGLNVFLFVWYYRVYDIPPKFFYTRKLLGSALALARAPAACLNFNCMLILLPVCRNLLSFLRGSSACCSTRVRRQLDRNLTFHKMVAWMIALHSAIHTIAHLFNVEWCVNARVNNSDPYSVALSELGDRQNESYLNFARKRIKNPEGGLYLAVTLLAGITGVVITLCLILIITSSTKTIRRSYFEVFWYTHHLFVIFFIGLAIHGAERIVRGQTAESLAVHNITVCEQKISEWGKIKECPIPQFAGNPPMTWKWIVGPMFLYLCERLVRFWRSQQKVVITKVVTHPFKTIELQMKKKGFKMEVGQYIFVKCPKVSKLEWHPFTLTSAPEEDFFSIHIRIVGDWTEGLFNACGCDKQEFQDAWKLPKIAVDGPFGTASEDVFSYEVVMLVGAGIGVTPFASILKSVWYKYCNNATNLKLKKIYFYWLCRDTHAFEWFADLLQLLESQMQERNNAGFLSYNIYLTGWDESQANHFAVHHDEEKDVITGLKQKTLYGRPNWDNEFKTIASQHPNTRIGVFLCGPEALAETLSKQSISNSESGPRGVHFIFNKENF

## COCCOC(=O)N1C(=O)[C@@]2(c3cc(C#CCC(C(=O)OC)C(=O)OC)ccc31)[C@H](c1ccc(O)cc1)N1[C@H](c3ccccc3)[C@H](c3ccccc3)OC(=O)[C@H]1[C@@H]2C(=O)N1CCc2cc(OC)c(OC)cc2C1
[1]
  z-score: 0.904 (inactive)
[2]
  composite z-score: -0.149
[3]
  z-score: 0.442 (inactive)
[4]
  z-score: 0.0876 (inactive)
[5]
  z-score: 0.328 (inactive)
[6]
  z-score: 0.394 (inactive)
[7]
  z-score: 0.161
[8]
  z-score: 1.94 (inactive)
[9]
  z-score: 0.336 (inactive)
[10]
  z-score: 1.23

## CCCCCN1CC=CC23O[C@@H]4/C=C\CCCOC(=O)C4[C@H]2C(=O)N(CCCCCO)[C@@H]3C1=O (stereo not given in full)
[1]
  z-score: 1.83 (inactive)
[2]
  composite z-score: -0.255
[3]
  z-score: 0.46 (inactive)
[4]
  z-score: -0.618 (inactive)
[5]
  z-score: -1.29 (inactive)
[6]
  z-score: -1.27 (inactive)
[7]
  z-score: -0.0754
[8]
  z-score: 0.834 (inactive)
[9]
  z-score: 0.0699 (inactive)
[10]
  z-score: 1.41

## C=C(C)C1CN([C@H](CO)c2ccccc2)C(=O)/C1=C\c1ccccc1 (stereo not given in full)
[1]
  z-score: 1.01 (inactive)
[2]
  composite z-score: -0.147
[3]
  z-score: -0.0012 (inactive)
[4]
  z-score: -0.916 (inactive)
[5]
  z-score: -0.683 (inactive)
[6]
  z-score: -1.8 (inactive)
[7]
  z-score: 1.59
[8]
  z-score: -0.00303 (inactive)
[9]
  z-score: 0.0494 (inactive)
[10]
  z-score: -1.27

## CN(C)CCCC[C@@H]1NC(=O)[C@H]2C[C@@H](C(=O)NCCCCCCNC(=O)CS)[C@@H](c3cccc(OCCO)c3)N2C1=O
[1]
  z-score: -0.175 (inactive)
[2]
  composite z-score: -0.139
[3]
  z-score: 2.29 (inactive)
[4]
  z-score: 0.677 (inactive)
[5]
  z-score: 1.26 (inactive)
[6]
  z-score: 0.228 (inactive)
[7]
  z-score: -0.617
[8]
  z-score: 1.07 (inactive)
[9]
  z-score: 0.981 (inactive)
[10]
  z-score: 0.992

## C=C(CCCC)C(=O)CC[C@@H](OC(C)=O)c1ccc(OCCO)cc1
[1]
  z-score: 0.0142 (inactive)
[2]
  composite z-score: 0.0533
[3]
  z-score: 7.67 (inactive)
[4]
  z-score: 1.16 (inactive)
[5]
  z-score: 0.888 (inactive)
[6]
  z-score: 0.455 (inactive)
[7]
  z-score: -0.222
[8]
  z-score: -1.4 (inactive)
[9]
  z-score: -1.4 (inactive)
[10]
  z-score: -1.87

## C=CCN1C(=O)[C@@]2(O[C@@H](CCO)[C@H]([Si](C)(C)c3ccc(OC)cc3)[C@H]2C)c2cc(N3CCCCC3=O)ccc21
[1]
  z-score: 0.424 (inactive)
[2]
  composite z-score: 0.102
[3]
  z-score: 23.8 (active)
[4]
  z-score: 7.85 (inactive)
[5]
  z-score: -0.302 (inactive)
[6]
  z-score: 1.9 (inactive)
[7]
  z-score: 1.44
[8]
  z-score: -1.63 (inactive)
[9]
  z-score: -0.258 (inactive)
[10]
  z-score: -0.607

## O=C(NCCN1CCOCC1)[C@@H]1c2ccccc2C(=O)N(CC23CC4CC(CC(C4)C2)C3)[C@H]1c1ccc(CO)cc1
[1]
  z-score: 0.0865 (inactive)
[2]
  composite z-score: 0.409
[3]
  z-score: 2.89 (inactive)
[4]
  z-score: 1.09 (inactive)
[5]
  z-score: 1.29 (inactive)
[6]
  z-score: 0.744 (inactive)
[7]
  z-score: -0.407
[8]
  z-score: -0.0458 (inactive)
[9]
  z-score: -1.7 (inactive)
[10]
  z-score: -1.61

## C=C(COC)/C(=C/C[C@@H](OC(C)=O)c1cccc(OCCO)c1)c1cnc2ccccc2c1
[1]
  z-score: 0.441 (inactive)
[2]
  composite z-score: 0.106
[3]
  z-score: 22.7 (active)
[4]
  z-score: 4.9 (inactive)
[5]
  z-score: 0.377 (inactive)
[6]
  z-score: 1.58 (inactive)
[7]
  z-score: 0.249
[8]
  z-score: -1.21 (inactive)
[9]
  z-score: -0.77 (inactive)
[10]
  z-score: -2.27

## C=CCNC(=O)[C@@H]1[C@H]2C(=O)O[C@H](c3ccccc3)[C@H](c3ccccc3)N2[C@H](c2ccc(OCCO)cc2)[C@@]12C(=O)N(C(=O)OCCOC)c1ccccc12
[1]
  z-score: 0.127 (inactive)
[2]
  composite z-score: 0.258
[3]
  z-score: 3.15 (inactive)
[4]
  z-score: 1.27 (inactive)
[5]
  z-score: -0.947 (inactive)
[6]
  z-score: 0.442 (inactive)
[7]
  z-score: -0.296
[8]
  z-score: 0.406 (inactive)
[9]
  z-score: 0.789 (inactive)
[10]
  z-score: -0.0693

## COc1cc2c(cc1O)C(C)N(Cc1sc3ccccc3c1Cl)CC2 (stereo not given)
[1]
  z-score: 0.268 (inactive)
[2]
  composite z-score: -0.145
[3]
  z-score: 4.05 (inactive)
[4]
  z-score: 2.4 (inactive)
[5]
  z-score: 0.334 (inactive)
[6]
  z-score: 1.85 (inactive)
[7]
  z-score: -0.43
[8]
  z-score: -3.7 (inactive)
[9]
  z-score: -2.3 (inactive)
[10]
  z-score: -3.2

## C=C(C(=O)CC[C@@H](OC(=O)c1ccccc1-c1ccccc1C(=O)O)c1ccc(CO)o1)C(C)C
[1]
  z-score: -0.796 (inactive)
[2]
  composite z-score: 0.0945
[3]
  z-score: 0.897 (inactive)
[4]
  z-score: 0.192 (inactive)
[5]
  z-score: 0.365 (inactive)
[6]
  z-score: 0.0861 (inactive)
[7]
  z-score: -0.535
[8]
  z-score: 1 (inactive)
[9]
  z-score: -0.593 (inactive)
[10]
  z-score: -0.213

## COC(=O)[C@@]1(Cc2ccc(F)cc2)[C@H]2c3cc(C(=O)N(C)C)n(Cc4ccsc4Br)c3C[C@H]2CN1C(=O)c1ccccc1
[1]
  z-score: -1.62 (inactive)
[2]
  composite z-score: 1.06
[3]
  z-score: 3.86 (inactive)
[4]
  z-score: 0.413 (inactive)
[5]
  z-score: 0.952 (inactive)
[6]
  z-score: 0.765 (inactive)
[7]
  z-score: -0.155
[8]
  z-score: -2.09 (inactive)
[9]
  z-score: -5.46 (inactive)
[10]
  z-score: -2.35

## COCCOC(=O)N1C(=O)[C@@]2(c3cc(C#CCNC(N)=O)ccc31)[C@H](C(=O)N1CCN(c3ncccn3)CC1)[C@H]1C(=O)O[C@H](c3ccccc3)[C@H](c3ccccc3)N1[C@@H]2c1ccc(O)cc1
[1]
  z-score: 0.03 (inactive)
[2]
  composite z-score: -0.514
[3]
  z-score: 1.35 (inactive)
[4]
  z-score: -0.136 (inactive)
[5]
  z-score: 0.889 (inactive)
[6]
  z-score: 0.539 (inactive)
[7]
  z-score: -0.285
[8]
  z-score: 0.806 (inactive)
[9]
  z-score: 0.432 (inactive)
[10]
  z-score: 0.31
